How the values were obtained:
Experiment in all cases: log2 ratio of Biotin-Ahx-Ub-VS probe labelling (fragment/DMSO); higher = less target engagement (more negative = stronger competition), active = hit call of the paper (q ≤ 0.05, log2 ratio ≤ -1)
Settings in all cases: compound concentration: 200 uM; treatment time: 3 h
USP34 = USP34 (UniProt Q70CQ2)
Outline: (§1)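 Average log2 ratios of fragment over vehicle were obtained by unpaired t-test from global-median-normalised Spectronaut label-free quantities. Proteins with ≥2 unique peptides were included. HEK293T lysate (495 µg per sample) was treated in triplicate with fragment at 200 µM or vehicle for 3 h, then with Biotin-Ahx-Ub-VS at 0.5 µM final for 1 h, and labelled DUBs were NeutrAvidin-enriched and run by diaPASEF LC-MS/MS.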

USP36 = target: T1, USP36 (UniProt Q9P275)
T1 sequence (whole entry): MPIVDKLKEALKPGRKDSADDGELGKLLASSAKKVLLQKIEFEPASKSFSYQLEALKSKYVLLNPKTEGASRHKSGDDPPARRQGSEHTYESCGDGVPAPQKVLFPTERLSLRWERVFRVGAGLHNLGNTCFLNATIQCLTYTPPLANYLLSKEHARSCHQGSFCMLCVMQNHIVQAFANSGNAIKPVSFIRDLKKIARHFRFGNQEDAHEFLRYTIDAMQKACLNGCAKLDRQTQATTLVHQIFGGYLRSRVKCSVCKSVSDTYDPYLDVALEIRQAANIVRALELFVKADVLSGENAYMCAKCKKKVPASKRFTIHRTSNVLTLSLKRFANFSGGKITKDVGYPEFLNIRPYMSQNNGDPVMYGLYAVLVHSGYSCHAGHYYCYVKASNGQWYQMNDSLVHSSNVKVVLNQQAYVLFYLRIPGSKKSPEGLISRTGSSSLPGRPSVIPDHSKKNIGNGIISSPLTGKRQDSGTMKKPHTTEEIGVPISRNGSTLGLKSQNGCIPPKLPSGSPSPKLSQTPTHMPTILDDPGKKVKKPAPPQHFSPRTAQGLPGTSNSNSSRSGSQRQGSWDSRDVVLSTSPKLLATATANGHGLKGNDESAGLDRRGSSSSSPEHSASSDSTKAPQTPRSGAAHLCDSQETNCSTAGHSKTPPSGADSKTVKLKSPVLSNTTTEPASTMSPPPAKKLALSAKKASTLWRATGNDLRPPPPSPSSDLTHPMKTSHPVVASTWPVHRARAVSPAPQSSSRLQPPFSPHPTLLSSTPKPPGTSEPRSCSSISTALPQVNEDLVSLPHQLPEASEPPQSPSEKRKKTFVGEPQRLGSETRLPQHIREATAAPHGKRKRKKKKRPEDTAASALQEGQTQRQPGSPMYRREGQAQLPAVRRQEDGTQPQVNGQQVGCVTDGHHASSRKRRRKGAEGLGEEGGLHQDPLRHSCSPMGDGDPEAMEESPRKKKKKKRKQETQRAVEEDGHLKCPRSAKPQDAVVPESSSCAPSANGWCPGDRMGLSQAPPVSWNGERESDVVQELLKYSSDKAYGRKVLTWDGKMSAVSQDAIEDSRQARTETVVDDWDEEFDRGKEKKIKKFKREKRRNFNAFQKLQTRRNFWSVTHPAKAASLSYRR
Outline: as §1

USP38 = target: T2, USP38 (UniProt Q8NB14)
T2 sequence (whole entry): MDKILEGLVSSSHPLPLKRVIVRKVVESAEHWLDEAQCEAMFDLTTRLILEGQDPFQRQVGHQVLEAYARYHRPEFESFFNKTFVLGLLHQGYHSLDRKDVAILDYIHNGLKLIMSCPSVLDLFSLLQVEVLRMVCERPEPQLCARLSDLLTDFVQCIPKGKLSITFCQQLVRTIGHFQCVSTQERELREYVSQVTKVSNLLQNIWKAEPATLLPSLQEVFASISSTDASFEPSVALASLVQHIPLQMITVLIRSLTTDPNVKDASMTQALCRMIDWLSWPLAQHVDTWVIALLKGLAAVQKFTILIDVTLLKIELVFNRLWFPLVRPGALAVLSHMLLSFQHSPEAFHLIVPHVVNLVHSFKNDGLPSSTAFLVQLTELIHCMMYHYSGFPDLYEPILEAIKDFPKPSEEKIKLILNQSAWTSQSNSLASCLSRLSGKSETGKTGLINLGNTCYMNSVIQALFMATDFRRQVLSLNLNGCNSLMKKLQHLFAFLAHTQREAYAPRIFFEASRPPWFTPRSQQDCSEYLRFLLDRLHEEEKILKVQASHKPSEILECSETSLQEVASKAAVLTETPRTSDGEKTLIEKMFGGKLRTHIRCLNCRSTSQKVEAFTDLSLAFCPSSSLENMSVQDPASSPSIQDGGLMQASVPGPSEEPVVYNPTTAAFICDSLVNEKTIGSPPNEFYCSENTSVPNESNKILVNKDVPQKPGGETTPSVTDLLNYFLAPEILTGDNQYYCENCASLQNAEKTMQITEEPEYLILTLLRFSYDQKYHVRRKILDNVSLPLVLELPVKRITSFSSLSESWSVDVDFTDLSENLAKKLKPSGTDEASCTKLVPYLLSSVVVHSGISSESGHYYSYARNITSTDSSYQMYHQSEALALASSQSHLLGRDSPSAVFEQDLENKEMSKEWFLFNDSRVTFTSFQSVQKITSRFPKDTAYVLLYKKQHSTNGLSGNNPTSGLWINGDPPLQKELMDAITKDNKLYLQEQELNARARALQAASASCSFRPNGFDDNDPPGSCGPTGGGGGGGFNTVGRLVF
Outline: as §1

USP39 = target: T3, USP39 (UniProt Q53GS9)
T3 sequence (whole entry): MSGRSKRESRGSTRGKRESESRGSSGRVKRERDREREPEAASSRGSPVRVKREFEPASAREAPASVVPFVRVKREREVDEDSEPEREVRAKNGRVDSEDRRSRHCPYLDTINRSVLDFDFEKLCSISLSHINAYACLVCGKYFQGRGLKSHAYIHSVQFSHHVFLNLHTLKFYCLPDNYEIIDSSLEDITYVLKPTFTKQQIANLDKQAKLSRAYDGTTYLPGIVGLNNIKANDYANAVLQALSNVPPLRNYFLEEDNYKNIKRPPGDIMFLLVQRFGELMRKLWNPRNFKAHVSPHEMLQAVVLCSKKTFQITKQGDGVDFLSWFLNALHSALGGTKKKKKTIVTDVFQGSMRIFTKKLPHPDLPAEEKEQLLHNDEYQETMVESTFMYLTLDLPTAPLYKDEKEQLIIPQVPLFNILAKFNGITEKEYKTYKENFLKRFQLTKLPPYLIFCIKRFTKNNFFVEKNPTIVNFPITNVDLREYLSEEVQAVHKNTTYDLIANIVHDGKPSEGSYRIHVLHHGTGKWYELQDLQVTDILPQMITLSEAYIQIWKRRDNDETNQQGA
Outline: as §1

USP4 = target: T4, USP4 (UniProt Q13107)
T4 sequence (whole entry): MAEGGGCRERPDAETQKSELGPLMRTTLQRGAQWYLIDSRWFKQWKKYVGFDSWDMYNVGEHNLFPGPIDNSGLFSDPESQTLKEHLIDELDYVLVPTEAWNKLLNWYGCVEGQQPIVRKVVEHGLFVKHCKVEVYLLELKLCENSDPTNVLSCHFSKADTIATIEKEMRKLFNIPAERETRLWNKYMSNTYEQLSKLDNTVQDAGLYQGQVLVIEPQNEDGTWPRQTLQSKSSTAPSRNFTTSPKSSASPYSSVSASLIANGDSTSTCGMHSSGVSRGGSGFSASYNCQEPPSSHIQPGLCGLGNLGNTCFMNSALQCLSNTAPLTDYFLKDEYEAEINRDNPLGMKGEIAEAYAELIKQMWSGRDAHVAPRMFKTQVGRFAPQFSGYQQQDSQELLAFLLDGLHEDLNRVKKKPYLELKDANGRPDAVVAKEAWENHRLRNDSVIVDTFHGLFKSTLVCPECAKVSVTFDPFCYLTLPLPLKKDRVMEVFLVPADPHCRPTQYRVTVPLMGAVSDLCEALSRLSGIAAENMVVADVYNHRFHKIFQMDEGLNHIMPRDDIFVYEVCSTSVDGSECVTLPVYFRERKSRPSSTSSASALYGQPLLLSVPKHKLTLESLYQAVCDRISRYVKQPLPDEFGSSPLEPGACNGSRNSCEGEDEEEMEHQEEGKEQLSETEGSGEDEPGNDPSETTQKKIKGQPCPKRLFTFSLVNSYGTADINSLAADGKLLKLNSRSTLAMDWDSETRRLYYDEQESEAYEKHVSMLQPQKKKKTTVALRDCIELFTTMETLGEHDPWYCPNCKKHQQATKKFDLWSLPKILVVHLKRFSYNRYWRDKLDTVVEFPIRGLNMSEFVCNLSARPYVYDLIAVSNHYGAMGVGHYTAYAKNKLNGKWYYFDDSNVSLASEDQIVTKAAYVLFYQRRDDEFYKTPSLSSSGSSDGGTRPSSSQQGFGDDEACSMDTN
Outline: as §1

Measured: log2 ratio of Biotin-Ahx-Ub-VS probe labelling

USP34, sequence (Q70CQ2 whole entry, the tested form may be a part): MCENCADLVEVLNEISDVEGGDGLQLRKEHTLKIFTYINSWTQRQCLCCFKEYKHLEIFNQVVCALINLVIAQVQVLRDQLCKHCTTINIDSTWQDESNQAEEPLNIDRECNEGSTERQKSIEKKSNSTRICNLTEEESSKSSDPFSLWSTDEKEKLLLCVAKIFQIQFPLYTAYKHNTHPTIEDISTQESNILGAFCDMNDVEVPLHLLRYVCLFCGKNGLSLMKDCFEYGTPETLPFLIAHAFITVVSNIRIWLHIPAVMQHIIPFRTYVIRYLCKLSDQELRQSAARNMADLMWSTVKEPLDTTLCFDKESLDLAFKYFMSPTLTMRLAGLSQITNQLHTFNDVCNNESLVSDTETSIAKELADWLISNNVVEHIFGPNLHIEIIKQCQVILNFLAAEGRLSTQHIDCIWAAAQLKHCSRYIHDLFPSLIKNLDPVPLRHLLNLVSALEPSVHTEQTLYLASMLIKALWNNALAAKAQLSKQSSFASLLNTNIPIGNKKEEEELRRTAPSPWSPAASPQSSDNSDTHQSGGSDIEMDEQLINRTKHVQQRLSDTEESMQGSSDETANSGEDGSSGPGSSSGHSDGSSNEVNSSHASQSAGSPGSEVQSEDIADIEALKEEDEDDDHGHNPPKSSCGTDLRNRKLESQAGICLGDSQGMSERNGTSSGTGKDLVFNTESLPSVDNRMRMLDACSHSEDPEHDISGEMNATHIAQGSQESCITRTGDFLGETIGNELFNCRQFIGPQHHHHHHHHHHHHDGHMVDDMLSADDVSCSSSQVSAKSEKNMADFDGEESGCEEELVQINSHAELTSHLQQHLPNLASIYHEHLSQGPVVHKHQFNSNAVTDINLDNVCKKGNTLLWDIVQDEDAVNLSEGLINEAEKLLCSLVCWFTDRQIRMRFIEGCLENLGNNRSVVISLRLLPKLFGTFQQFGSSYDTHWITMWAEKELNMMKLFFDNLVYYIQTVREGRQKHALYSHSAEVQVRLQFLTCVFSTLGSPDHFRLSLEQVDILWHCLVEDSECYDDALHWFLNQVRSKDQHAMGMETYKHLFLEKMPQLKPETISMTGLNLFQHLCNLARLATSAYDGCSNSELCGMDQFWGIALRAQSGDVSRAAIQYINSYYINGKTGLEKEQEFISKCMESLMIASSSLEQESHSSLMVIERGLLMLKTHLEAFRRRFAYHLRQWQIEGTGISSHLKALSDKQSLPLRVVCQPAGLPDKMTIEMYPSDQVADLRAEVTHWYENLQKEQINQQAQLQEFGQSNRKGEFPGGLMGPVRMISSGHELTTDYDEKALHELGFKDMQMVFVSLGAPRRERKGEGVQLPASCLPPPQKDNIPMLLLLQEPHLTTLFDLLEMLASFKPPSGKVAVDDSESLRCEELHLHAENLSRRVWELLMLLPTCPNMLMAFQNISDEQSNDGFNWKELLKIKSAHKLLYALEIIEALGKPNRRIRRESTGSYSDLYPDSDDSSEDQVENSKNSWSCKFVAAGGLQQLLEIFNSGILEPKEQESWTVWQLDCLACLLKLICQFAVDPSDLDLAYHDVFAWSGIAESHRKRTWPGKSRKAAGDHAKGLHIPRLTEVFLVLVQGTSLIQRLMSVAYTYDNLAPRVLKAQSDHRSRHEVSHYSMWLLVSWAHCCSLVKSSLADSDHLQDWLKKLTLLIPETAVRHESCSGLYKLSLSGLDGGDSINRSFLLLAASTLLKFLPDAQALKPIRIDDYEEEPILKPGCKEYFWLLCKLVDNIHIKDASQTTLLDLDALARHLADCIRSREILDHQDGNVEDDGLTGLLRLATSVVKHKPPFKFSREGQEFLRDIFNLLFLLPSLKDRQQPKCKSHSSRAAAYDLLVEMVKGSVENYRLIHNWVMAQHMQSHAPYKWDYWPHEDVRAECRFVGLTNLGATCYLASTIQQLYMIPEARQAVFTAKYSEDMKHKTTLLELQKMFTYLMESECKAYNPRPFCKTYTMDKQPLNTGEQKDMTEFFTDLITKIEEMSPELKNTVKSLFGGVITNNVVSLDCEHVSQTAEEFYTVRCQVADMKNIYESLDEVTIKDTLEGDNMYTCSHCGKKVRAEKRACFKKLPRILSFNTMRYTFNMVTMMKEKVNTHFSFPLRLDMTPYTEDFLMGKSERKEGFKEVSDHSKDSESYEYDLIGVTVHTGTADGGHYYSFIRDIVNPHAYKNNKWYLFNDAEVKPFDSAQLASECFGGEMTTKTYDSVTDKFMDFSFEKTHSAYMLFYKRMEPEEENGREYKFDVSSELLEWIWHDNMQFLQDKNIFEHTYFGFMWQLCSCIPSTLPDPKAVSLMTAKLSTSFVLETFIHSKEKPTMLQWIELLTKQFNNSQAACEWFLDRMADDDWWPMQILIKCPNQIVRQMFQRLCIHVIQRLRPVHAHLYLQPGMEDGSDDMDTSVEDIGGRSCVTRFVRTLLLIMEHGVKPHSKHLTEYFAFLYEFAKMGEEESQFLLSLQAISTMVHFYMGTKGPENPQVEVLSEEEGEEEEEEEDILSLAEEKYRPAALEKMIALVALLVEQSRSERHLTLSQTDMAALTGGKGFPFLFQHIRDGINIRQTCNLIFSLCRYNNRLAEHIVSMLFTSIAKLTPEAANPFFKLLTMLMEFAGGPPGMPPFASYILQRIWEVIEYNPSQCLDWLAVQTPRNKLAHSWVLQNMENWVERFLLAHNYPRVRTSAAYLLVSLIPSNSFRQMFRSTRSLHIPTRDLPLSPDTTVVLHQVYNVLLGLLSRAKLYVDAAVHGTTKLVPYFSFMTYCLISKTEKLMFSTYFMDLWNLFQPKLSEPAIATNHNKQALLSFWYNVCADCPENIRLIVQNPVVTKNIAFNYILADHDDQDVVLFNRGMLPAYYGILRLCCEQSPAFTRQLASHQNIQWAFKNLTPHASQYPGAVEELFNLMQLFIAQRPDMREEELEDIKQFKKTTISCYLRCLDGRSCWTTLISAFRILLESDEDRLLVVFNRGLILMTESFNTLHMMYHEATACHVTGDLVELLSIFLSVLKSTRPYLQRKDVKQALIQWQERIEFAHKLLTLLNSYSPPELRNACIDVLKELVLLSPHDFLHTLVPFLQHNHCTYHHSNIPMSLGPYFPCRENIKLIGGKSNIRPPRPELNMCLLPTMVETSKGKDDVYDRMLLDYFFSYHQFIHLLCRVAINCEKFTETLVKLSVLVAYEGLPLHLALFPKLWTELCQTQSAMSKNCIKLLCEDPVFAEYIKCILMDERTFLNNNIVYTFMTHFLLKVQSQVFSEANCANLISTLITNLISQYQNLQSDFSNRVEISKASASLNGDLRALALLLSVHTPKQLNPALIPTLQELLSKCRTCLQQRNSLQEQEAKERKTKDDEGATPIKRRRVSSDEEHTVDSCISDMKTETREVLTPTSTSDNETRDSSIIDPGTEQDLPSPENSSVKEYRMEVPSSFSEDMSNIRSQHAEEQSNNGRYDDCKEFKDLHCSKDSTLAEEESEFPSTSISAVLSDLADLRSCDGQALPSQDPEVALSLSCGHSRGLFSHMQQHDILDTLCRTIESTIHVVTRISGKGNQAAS

Cc1ncsc1CCNC(=O)CCl
inactive: USP34 0.121 | USP36 -0.151 | USP38 0.14 | USP39 -0.101 | USP4 0.244
